Assay results as given in the supplement of paper PMC10849652.
Of roughly 7,900 targets only a part is listed; those with a hit were picked by preference. About 0.6% of all pairs of compound and target were hits.

Columns and labels:
Experiment in all cases: log2 fold change, soluble protein after heating vs DMSO (PISA); higher = thermal stabilisation; K562 cells, 10 uM, 30 min; active = over 0.2 and 3.5 SD of the protein, either way, in both replicates (recomputed)
IRAK-1-4 Inhibitor I = compound: C1COCCN1CCN2C3=CC=CC=C3N=C2NC(=O)C4=CC(=CC=C4)[N+](=O)[O-] [IRAK-1-4 Inhibitor I]
Procedure, shortened: (§1)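 Soluble protein was defined as the supernatant after 21,000xg for 90 min. It came from K562 cells at 2×10^6 cells/mL given 10 μM compound for 30 min, heated in aliquots for 3 min across 48°C-58°C, pooled, and extracted in PBS with 0.5% NP-40 at 4°C, and was quantified by TMTpro 16plex LC-MS/MS with equalised channel sums. Thermal stability against control samples, from duplicates, is reported as log2 fold change.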

ibrutinib = compound: C=CC(=O)N1CCC[C@@H](n2nc(-c3ccc(Oc4ccccc4)cc3)c3c(N)ncnc32)C1 [ibrutinib]
Procedure, shortened: as §1

[1] = compound: CC(=O)c1cnc2ccc(-c3cc(Cl)c(O)c(Cl)c3)nc2c1N[C@H]1CC[C@H](CN(C)C)CC1
Procedure, shortened: as §1

[2] = compound: CC(C)(O)CC(=O)NCCn1ccc2ncnc(Nc3ccc(Oc4cccc(C(F)(F)F)c4)c(Cl)c3)c21
Procedure, shortened: as §1

[3] = compound: CC(C)C1=C2N=C(C=C(N2N=C1)NCC3=CC=CC=C3)NCCCCCCN
Procedure, shortened: as §1

pinometostat = compound: CC(C)N(C[C@H]1O[C@@H](n2cnc3c(N)ncnc32)[C@H](O)[C@@H]1O)[C@H]1C[C@@H](CCc2nc3cc(C(C)(C)C)ccc3[nH]2)C1 [pinometostat]
Procedure, shortened: as §1

[4] = compound: CC1=C(C2=C(C=C1)C(=O)C3=CC=CC=C3N2CCCN)C
Procedure, shortened: as §1

[5] = compound: CC1=C(C=C(C=C1)NC(=O)C2=CC(=CC=C2)C(C)(C)C#N)NC3=CC4=C(C=C3)N=CN(C4=O)C
Procedure, shortened: as §1

[6] = compound: CC1=NC(=CC=C1)C2=C(N=C(N2)C(C)(C)C)C3=CC4=NC=CN=C4C=C3
Procedure, shortened: as §1

Nexturastat A = compound: CCCCN(Cc1ccc(C(=O)NO)cc1)C(=O)Nc1ccccc1 [Nexturastat A]
Procedure, shortened: as §1

vemurafenib = compound: CCCS(=O)(=O)Nc1ccc(F)c(C(=O)c2c[nH]c3ncc(-c4ccc(Cl)cc4)cc23)c1F [vemurafenib]
Procedure, shortened: as §1

[7] = compound: CCCc1cc(C)[nH]c(=O)c1CNC(=O)c1cc(-c2ccnc(N3CCN(C)CC3)c2)cc2c1cnn2C(C)C
Procedure, shortened: as §1

givinostat = compound: CCN(CC)Cc1ccc2cc(COC(=O)Nc3ccc(C(=O)NO)cc3)ccc2c1 [givinostat]
Procedure, shortened: as §1

barasertib = compound: CCN(CCCOc1ccc2c(Nc3cc(CC(=O)Nc4cccc(F)c4)[nH]n3)ncnc2c1)CCOP(=O)(O)O [barasertib]
Procedure, shortened: as §1

[8] = compound: CC1=CC=C(C=C1)SC2=C3C=C(SC3=CN=C2)C(=O)N
Procedure, shortened: as §1

[9] = compound: CCCS(=O)(=O)Nc1ccc(F)c(C(=O)c2c[nH]c3ncc(Cl)cc23)c1F
Procedure, shortened: as §1

ralimetinib = compound: CC(C)(C)Cn1c(N)nc2ccc(-c3[nH]c(C(C)(C)C)nc3-c3ccc(F)cc3)nc21 [ralimetinib]
Procedure, shortened: as §1

[10] = compound: CC(C)C[C@@H](C=O)NC(=O)[C@H](CC(C)C)NC(=O)[C@H](CC(C)C)NC(=O)OCc1ccccc1
Procedure, shortened: as §1

[11] = compound: CC1=C(C(CC(=O)N1)C2=CC=C(C=C2)C(F)(F)F)C(=O)NC3=C(C=C4C(=C3)C=NN4)F
Procedure, shortened: as §1

[12] = compound: CC1=C(C=C(C=C1)NC(=O)C2=CC(=CC=C2)N(C)C)NC(=O)C3=CC=C(C=C3)O
Procedure, shortened: as §1

Measured: log2 fold change

RAPGEF4 (UniProt Q8WZA2)
inactive: IRAK-1-4 Inhibitor I -0.184 | ibrutinib -0.025 | [1] -0.022 | [2] 0.065 | [3] 0.089 | pinometostat -0.096 | [4] 0.109 | [5] -0.046 | [6] -0.235 | Nexturastat A 0.245 | vemurafenib -0.267 | [7] -0.203 | givinostat 0.248 | barasertib 0.041

RNF220 isoform 3 (UniProt Q5VTB9)
UniProt Q5VTB9, sequence (Q5VTB9 whole entry, looked up): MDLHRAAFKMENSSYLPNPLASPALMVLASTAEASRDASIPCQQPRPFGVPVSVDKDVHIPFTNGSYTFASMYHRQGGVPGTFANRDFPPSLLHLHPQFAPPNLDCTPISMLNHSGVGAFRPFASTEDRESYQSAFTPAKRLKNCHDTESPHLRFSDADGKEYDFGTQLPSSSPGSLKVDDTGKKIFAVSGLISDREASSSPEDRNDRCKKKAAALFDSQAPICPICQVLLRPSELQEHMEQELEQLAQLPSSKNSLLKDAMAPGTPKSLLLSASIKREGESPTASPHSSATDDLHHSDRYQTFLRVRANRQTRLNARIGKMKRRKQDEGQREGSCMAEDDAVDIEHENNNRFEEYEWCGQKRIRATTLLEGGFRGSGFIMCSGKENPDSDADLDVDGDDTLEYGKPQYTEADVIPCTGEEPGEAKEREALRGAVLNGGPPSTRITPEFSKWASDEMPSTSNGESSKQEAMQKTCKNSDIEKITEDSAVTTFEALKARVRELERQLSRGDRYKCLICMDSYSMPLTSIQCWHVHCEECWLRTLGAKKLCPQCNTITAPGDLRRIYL
inactive: [1] 0.086 | [3] 0.056 | [8] 0.385 | [9] 0.201 | givinostat -0.059

SEPTIN5 (UniProt G3XAH0)
active: Nexturastat A -0.255
inactive: ibrutinib 0.018 | [1] 0.123 | ralimetinib -0.056 | [2] -0.133 | [3] 0.092 | [10] -0.009 | [11] -0.003 | [4] 0.027 | [5] -0.002 | [12] -0.046 | [8] 0.04 | vemurafenib 0.058 | [9] 0.023 | [7] -0.009 | givinostat 0.014 | barasertib 0.002

SH3PXD2B (UniProt A1X283)
UniProt A1X283, sequence (A1X283 whole entry, looked up): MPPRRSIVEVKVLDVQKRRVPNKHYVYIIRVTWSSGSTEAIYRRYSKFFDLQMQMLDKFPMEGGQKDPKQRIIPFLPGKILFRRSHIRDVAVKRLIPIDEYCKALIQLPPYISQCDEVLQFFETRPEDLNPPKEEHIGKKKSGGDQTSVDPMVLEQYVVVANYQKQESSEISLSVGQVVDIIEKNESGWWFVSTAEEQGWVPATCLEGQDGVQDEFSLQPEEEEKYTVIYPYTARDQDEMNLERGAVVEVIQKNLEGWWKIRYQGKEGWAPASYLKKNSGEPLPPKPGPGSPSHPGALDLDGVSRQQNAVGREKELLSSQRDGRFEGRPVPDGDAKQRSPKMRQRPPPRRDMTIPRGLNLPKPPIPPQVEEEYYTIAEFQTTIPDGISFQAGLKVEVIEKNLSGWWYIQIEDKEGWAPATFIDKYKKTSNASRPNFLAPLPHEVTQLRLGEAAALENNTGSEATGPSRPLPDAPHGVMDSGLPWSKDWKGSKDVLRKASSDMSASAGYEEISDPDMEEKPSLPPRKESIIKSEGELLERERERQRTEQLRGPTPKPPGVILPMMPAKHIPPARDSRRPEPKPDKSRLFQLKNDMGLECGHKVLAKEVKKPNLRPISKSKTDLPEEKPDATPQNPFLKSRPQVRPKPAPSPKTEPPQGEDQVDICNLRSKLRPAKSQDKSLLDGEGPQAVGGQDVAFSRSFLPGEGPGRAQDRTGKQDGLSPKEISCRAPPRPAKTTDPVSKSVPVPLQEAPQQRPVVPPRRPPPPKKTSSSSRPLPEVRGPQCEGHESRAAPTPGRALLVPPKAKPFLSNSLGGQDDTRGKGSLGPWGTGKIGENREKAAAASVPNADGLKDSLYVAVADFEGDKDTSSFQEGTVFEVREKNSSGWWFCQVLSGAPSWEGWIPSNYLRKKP
inactive: ibrutinib -0.115 | [1] -0.005 | [2] 0.035 | [3] 0.075 | [11] -0.054 | [4] 0.027 | [5] -0.029 | Nexturastat A -0.052 | vemurafenib -0.145 | [7] 0.187 | barasertib 0.043
active: givinostat -0.548

RALGPS2 (UniProt Q86X27)
UniProt Q86X27, sequence (Q86X27 whole entry, looked up): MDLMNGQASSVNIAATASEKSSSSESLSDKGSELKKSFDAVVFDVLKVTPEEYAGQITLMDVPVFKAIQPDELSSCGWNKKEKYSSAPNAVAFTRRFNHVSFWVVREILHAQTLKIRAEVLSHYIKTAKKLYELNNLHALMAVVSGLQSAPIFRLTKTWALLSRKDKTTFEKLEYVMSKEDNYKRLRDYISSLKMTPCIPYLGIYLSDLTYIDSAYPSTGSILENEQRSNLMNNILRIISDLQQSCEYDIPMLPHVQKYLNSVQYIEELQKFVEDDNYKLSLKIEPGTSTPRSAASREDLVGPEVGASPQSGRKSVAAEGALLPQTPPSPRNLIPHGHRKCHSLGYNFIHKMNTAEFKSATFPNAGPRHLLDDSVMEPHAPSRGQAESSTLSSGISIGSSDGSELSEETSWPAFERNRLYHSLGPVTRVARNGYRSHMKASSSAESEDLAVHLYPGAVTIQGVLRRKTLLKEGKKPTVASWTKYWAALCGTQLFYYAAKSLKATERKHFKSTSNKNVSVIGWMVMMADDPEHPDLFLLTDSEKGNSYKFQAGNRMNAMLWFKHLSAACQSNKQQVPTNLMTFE
inactive: IRAK-1-4 Inhibitor I -0.249 | ibrutinib 0.061 | [1] -0.045 | [2] 0.051 | [3] 0.141 | pinometostat 0.397 | [4] 0.029 | [6] -0.234 | vemurafenib 0.023 | [7] -0.128 | givinostat -0.147 | barasertib -0.116
active: Nexturastat A 1.06

SEMG2 (UniProt Q02383)
UniProt Q02383, sequence (Q02383 whole entry, looked up): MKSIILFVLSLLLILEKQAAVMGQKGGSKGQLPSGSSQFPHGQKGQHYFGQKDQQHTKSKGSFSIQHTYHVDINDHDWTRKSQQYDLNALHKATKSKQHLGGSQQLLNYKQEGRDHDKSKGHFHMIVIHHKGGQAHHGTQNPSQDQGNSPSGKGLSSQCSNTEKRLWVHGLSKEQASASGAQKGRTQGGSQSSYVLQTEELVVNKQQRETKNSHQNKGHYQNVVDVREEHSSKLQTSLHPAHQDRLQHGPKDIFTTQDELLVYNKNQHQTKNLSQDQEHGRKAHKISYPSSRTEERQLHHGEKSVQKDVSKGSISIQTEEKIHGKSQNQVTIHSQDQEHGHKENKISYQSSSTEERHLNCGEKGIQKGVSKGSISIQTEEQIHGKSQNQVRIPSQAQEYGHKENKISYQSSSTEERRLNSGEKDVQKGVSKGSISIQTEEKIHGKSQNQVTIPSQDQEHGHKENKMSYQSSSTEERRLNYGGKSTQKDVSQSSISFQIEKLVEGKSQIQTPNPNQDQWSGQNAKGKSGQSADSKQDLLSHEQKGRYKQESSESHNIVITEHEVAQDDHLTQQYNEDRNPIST
inactive: ibrutinib -0.031 | [1] -0.148 | [2] -0.011 | [11] -0.031 | [4] 0.049 | [5] -0.038 | Nexturastat A -0.062 | [7] -0.097 | barasertib 0.015

SAMD4B (UniProt Q5PRF9)
inactive: IRAK-1-4 Inhibitor I 0.007 | ibrutinib -0.024 | ralimetinib 0.053 | [2] 0.133 | [3] 0.142 | [10] 0.04 | pinometostat 0.051 | [11] 0.05 | [4] 0.039 | [12] -0.02 | [8] 0 | [6] -0.054 | Nexturastat A 0.202 | [9] -0.132 | givinostat 0.201 | barasertib 0.157
active: [5] -0.501

RNF41 (UniProt Q9H4P4)
UniProt Q9H4P4, sequence (Q9H4P4 whole entry, looked up): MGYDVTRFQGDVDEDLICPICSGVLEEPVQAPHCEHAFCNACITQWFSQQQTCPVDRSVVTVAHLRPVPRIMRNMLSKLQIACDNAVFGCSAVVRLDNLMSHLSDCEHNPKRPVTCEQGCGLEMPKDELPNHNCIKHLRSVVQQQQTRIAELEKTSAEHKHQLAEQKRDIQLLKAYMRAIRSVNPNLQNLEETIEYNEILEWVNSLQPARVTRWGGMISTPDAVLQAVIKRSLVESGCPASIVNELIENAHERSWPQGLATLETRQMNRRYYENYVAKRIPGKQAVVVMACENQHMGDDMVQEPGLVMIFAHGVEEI
inactive: ibrutinib -0.104 | [1] 0.082 | barasertib -0.15

RAB3D (UniProt O95716)
active: [10] -0.605
inactive: ibrutinib -0.096 | [1] -0.02 | ralimetinib 0.133 | [3] 0.121 | [11] -0.14 | [4] -0.104 | [12] 0.074 | [8] 0.036 | vemurafenib -0.113 | [9] 0.094 | [7] 0.032 | givinostat -0.08 | barasertib 0.034

SIK3 (UniProt H0Y4E8)
active: [1] -0.425
inactive: IRAK-1-4 Inhibitor I 0.043 | ralimetinib 0.135 | [3] 0.186 | [10] -0.167 | pinometostat -0.036 | [11] 0.179 | [4] -0.124 | [5] 0.017 | [12] 0.18 | [8] -0.062 | [6] -0.066 | vemurafenib -0.08 | [9] -0.076 | [7] -0.026 | givinostat 0.098

RNF185 (UniProt Q96GF1)
UniProt Q96GF1, sequence (Q96GF1 whole entry, looked up): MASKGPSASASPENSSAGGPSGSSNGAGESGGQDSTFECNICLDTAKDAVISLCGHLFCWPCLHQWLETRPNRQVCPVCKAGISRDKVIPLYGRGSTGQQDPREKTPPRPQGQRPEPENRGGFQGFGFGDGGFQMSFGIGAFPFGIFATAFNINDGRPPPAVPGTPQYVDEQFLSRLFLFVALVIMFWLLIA
inactive: ibrutinib 0.045 | [1] 0.087 | ralimetinib -0.04 | [3] -0.011 | [10] -0.003 | [11] 0.006 | [4] 0.276 | [12] -0.055 | [8] -0.074 | vemurafenib 0.009 | [9] 0.1 | [7] -0.081 | givinostat -0.013 | barasertib 0.055

RPS3A (UniProt D6R9B6)
inactive: [1] -0.124 | [4] -0.363 | [5] -0.199

RUFY3 isoform 3 (UniProt Q7L099)
inactive: IRAK-1-4 Inhibitor I -0.008 | [1] 0.023 | ralimetinib 0.196 | [3] -0.098 | [10] -0.054 | pinometostat 0.035 | [11] -0.123 | [4] 0.044 | [5] -0.085 | [12] -0.068 | [8] 0.016 | [6] 0.038 | vemurafenib -0.032 | [9] -0.011 | [7] -0.093 | givinostat 0.021

SCLT1 (UniProt Q96NL6)
inactive: IRAK-1-4 Inhibitor I -0.046 | ibrutinib -0.049 | pinometostat 0.005 | [11] -0.118 | [4] 0.129 | [5] -0.057 | [6] -0.161 | vemurafenib 0.045 | [7] 0.01 | barasertib 0.049

RPS19 (UniProt M0R2L9)
inactive: [1] -0.083 | [11] 0.538 | [4] -0.177 | [8] -0.169 | [9] -0.98 | [7] 0.113

SLC1A3 (UniProt P43003)
inactive: ibrutinib 0.168 | [1] 0.056 | ralimetinib 0.058 | [2] 0.007 | [3] 0.238 | [10] -0.064 | [11] 0.018 | [4] 0.029 | [12] -0.047 | [8] 0.043 | Nexturastat A -0.099 | vemurafenib -0.043 | [9] -0.095 | [7] -0.127 | givinostat -0.1 | barasertib -0.01

RPS3 (UniProt E9PJN9)
inactive: ralimetinib 0.228 | [10] 0.134 | [4] -0.126 | [12] 0.125

RBMY1E (UniProt A6NEQ0)
inactive: IRAK-1-4 Inhibitor I 0.019 | ibrutinib -0.024 | ralimetinib 0.131 | [3] 0.134 | [10] 0.141 | pinometostat -0.032 | [11] 0.026 | [4] -0.01 | [12] 0.009 | [8] 0.183 | [6] 0.075 | [9] 0.082 | [7] -0.023 | givinostat 0.059 | barasertib 0.135

SH2D1B (UniProt O14796)
active: [1] -1.57
inactive: IRAK-1-4 Inhibitor I 0.202 | ralimetinib 0.042 | [2] -0.052 | [3] 0.095 | [10] 0.005 | pinometostat 0.027 | [11] 0.106 | [4] -0.004 | [5] -0.781 | [12] 0.013 | [8] -0.01 | [6] -0.011 | Nexturastat A 0.143 | vemurafenib 0.048 | [9] -0.135 | [7] -0.146 | givinostat -0.028

S100A10 (UniProt P60903)
inactive: ibrutinib 0.605 | [1] -0.345 | [11] -0.06 | [4] 0.522 | [5] 0.128 | [8] 0.181 | [9] -0.086 | barasertib 0.113

RMDN2 isoform 2 (UniProt Q96LZ7)
inactive: IRAK-1-4 Inhibitor I 0.034 | ralimetinib 0.095 | [10] 0.137 | pinometostat 0.025 | [11] -0.192 | [12] -0.022 | [6] -0.127 | vemurafenib 0.217 | [7] -0.196

SDCBP isoform 2 (UniProt O00560)
UniProt O00560, sequence (O00560 whole entry, looked up): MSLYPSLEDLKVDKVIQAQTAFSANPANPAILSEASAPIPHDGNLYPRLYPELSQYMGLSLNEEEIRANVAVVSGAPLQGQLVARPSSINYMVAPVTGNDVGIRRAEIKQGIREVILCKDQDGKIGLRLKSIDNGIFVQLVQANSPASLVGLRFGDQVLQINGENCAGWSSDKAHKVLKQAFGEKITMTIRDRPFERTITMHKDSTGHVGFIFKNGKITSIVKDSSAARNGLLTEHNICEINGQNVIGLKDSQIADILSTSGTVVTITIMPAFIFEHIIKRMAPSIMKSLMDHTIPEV
inactive: ibrutinib 0 | ralimetinib 0.06 | [2] 0.008 | [3] -0.444 | [10] 0.13 | [11] -0.29 | [4] 0.033 | [5] 0.06 | [12] -0.058 | [8] 0.004 | Nexturastat A 0.149 | [9] 0.076 | [7] -0.048 | givinostat -0.008 | barasertib 0.046

RPS6KA5 (UniProt O75582)
inactive: IRAK-1-4 Inhibitor I 0.071 | ralimetinib -0.11 | [2] -0.042 | [3] -0.218 | [10] 0.069 | pinometostat -0.431 | [12] -0.039 | [8] 0.029 | [6] -0.017 | Nexturastat A 0.013 | [9] 0.121 | [7] 0.237 | givinostat 0.025

SCAMP2 (UniProt O15127)
inactive: ibrutinib 0.09 | [1] 0.08 | ralimetinib -0.019 | [2] 0.013 | [3] 0.003 | [10] 0.036 | [11] -0.093 | [4] -0.066 | [5] -0.032 | [12] -0.032 | [8] 0.046 | Nexturastat A -0.061 | vemurafenib 0.081 | [9] 0.043 | [7] 0.013 | givinostat -0.085 | barasertib -0.029

SDC3 (UniProt O75056)
UniProt O75056, sequence (O75056 whole entry, looked up): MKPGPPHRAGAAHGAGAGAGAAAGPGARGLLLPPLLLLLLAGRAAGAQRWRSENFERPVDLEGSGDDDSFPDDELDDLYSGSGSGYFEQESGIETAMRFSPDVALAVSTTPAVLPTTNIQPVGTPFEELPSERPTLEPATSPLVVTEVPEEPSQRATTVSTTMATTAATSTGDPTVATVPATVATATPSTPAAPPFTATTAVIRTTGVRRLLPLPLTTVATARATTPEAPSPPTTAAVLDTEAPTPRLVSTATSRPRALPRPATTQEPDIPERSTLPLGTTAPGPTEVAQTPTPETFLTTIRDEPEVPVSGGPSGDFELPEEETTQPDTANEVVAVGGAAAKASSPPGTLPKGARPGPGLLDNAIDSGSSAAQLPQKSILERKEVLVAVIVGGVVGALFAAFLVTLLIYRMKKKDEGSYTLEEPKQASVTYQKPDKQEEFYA
inactive: [1] 0.089 | [2] -0.006 | [11] 0.042 | [4] -0.036 | [5] 0.091 | Nexturastat A 0.016 | vemurafenib 0.073

RBM6 (UniProt P78332)
UniProt P78332, sequence (P78332 whole entry, looked up): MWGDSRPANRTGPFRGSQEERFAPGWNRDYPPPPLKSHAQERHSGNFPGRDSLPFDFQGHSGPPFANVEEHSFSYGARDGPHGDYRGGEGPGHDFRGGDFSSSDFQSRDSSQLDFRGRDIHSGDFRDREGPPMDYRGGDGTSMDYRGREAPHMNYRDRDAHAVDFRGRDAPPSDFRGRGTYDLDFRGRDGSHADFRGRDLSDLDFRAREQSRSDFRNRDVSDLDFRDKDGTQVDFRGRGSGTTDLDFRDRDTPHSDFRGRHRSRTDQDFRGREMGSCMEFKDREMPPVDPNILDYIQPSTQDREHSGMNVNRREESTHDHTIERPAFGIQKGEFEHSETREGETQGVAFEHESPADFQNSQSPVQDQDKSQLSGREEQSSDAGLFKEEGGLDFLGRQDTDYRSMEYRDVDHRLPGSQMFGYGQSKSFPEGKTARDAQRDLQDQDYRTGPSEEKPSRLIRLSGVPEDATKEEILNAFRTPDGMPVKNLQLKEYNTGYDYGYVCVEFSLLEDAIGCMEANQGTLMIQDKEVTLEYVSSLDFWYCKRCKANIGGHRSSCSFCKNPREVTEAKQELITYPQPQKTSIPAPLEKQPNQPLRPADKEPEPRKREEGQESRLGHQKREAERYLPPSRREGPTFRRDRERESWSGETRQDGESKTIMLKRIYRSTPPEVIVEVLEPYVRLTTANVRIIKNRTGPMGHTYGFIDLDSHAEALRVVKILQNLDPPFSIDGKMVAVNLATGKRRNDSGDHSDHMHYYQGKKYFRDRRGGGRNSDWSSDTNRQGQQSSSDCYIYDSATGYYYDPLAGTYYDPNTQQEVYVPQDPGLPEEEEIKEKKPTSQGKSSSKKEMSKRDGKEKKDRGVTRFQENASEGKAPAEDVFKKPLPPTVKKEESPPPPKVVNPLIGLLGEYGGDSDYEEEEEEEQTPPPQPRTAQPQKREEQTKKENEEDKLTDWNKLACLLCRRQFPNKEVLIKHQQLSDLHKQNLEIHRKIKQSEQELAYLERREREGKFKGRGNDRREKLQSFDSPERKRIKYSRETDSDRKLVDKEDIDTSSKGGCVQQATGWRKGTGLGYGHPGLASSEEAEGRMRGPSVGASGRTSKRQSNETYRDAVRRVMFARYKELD
inactive: IRAK-1-4 Inhibitor I 0.146 | [1] -0.208 | pinometostat -0.09 | [11] -0.19 | [4] -0.16 | [5] -0.009 | [8] -0.056 | [6] 0.092 | [9] 0.031 | [7] -0.079
